Source: ChEMBL document CHEMBL1201862, “PubChem BioAssay data set” (2004)
Out of some 300,000 compounds screened, about 3,700 (1.2%) were called active. About 20% were inconclusive and are not listed. The rule behind the calls is not given here. Shown is part of a subset that was picked to be rich in actives.

System: HEK293
Test: qHTS for Inhibitors of binding or entry into cells for Lassa Virus. [Related pubchem assays (depositor defined):AID463114, AID540249]
Format: functional, Homo sapiens
Settings: read-out: Potency

Compound	AC50
C[C@@H]1O[C@@H](O[C@H]2C[C@@H](O)[C@]3(CO)[C@H]4[C@H](O)C[C@]5(C)[C@@H]([C@@H]6COC(=O)C6)CC[C@]5(O)[C@@H]4CC[C@]3(O)C2)[C@H](O)[C@H](O)[C@H]1O [DIHYDROOUABAIN]	1580 nM (active)
